Test systems include HCT-15 colon; HT29 colon; SNB-75 CNS; SNB-19 CNS; U251 CNS; PC-3 prostate; SK-MEL-5 melanoma; UACC-62 melanoma; LOX IMVI melanoma; SK-MEL-28 melanoma; SK-MEL-2 melanoma; EKVX NSCLC; SN12C renal; TK-10 renal; ACHN renal; CAKI-1 renal; A498 renal; MOLT-4 leukemia; CCRF-CEM leukemia; UO-31 renal.
What all share (assay): NCI-60 one-dose screen, 48 h (100 = growth as untreated, 0 = no growth, -100 = all killed)
Conditions in all cases: 10 µM unless noted

The structures appear in SMILES notation. Compounds without any hit were thinned out: in the full panel of roughly 83,000, 20% have a hit.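 Each cell line was grown in a 96-well plate and treated with one concentration of compound for 48 hours. Values below 10 were considered active.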 Unmarked numbers belong to inactive results. Active and inactive are the calls of the source.

In the case of `N#Cc1c(NC(=O)c2ccco2)[n+]([O-])c2cc(Cl)c(Cl)cc2[n+]1[O-]`, the growth is 111% in the experiment on HCT-15 colon; 103% with HT29 colon; 103% with SNB-75 CNS; 111% with SNB-19 CNS; 102% in the experiment on U251 CNS; 125% in the experiment on PC-3 prostate. Further, the growth in the experiment on SK-MEL-5 melanoma was 94.8%; in the experiment on UACC-62 melanoma, 85.2%; in the experiment on LOX IMVI melanoma, 90.5%; in the experiment with SK-MEL-28 melanoma it was 104%; with SK-MEL-2 melanoma, 89.9%; with EKVX NSCLC, 82.4%. Also, the growth in the experiment with SN12C renal was 94.1%; in the experiment with TK-10 renal, 163%; in the experiment with ACHN renal it was 110%; in the experiment with CAKI-1 renal, 134%; in the experiment with A498 renal, 109%; with MOLT-4 leukemia it was 1.53% (active).
With `Cc1cnc2nc(-c3ccc(N(C)C)cc3)cn2c1`, the growth in the experiment on HCT-15 colon is 107%; in the experiment on HT29 colon, 112%; in the experiment with SNB-75 CNS, 133%; with SNB-19 CNS, 107%; with U251 CNS it was 110%; in the experiment with PC-3 prostate, 121%. Further, the growth with SK-MEL-5 melanoma was 99.4%; in the experiment on UACC-62 melanoma it was 96%; with LOX IMVI melanoma, 106%; in the experiment on SK-MEL-28 melanoma, 123%; in the experiment on SK-MEL-2 melanoma, 101%; with EKVX NSCLC, 91.7%. For the same compound, the growth is 103% with SN12C renal; 97.6% in the experiment with TK-10 renal; 112% in the experiment with ACHN renal; 108% with CAKI-1 renal; 83.3% in the experiment with CCRF-CEM leukemia; 91.9% with MOLT-4 leukemia.
For `CN(C)c1ccc(-c2nc3ncc(Br)cc3o2)cc1`, the growth in the experiment on HCT-15 colon is 115%; in the experiment with HT29 colon, 110%; in the experiment with SNB-75 CNS, 103%; with SNB-19 CNS, 91%; with U251 CNS, 100%; in the experiment on PC-3 prostate, 83.3%. For the same compound, the growth is 99.8% in the experiment with SK-MEL-5 melanoma; 87.3% with UACC-62 melanoma; 98.4% in the experiment on LOX IMVI melanoma; 120% in the experiment with SK-MEL-28 melanoma; 92.1% in the experiment with SK-MEL-2 melanoma; 78.4% in the experiment on EKVX NSCLC. For the same compound, the growth is 98.2% in the experiment with SN12C renal; 140% with TK-10 renal; 99.9% in the experiment with ACHN renal; 109% in the experiment on CAKI-1 renal; 79.8% in the experiment on A498 renal; 77.1% in the experiment on CCRF-CEM leukemia. Moreover, the growth in the experiment on MOLT-4 leukemia was 81%.
As for `COc1cnc2c(c1)C(=O)c1c-2n(CCCNC(C)C)c(=O)c2cc(F)ccc12`, the growth is -5.08% (active) in the experiment with HCT-15 colon; 0.147% (active) in the experiment with HT29 colon; -22.5% (active) in the experiment on SNB-75 CNS; 11% in the experiment with SNB-19 CNS; -32.8% (active) in the experiment with U251 CNS; -5.02% (active) with PC-3 prostate. In addition, the growth was -98.5% (active) in the experiment on SK-MEL-5 melanoma; -44.2% (active) in the experiment on UACC-62 melanoma; -68% (active) with LOX IMVI melanoma; -11.1% (active) in the experiment with SK-MEL-28 melanoma; -5.42% (active) with SK-MEL-2 melanoma; -20.8% (active) in the experiment on EKVX NSCLC. Further, the growth in the experiment on SN12C renal is -4.41% (active); in the experiment on UO-31 renal it was -89.9% (active); with ACHN renal, -69.4% (active); in the experiment on CCRF-CEM leukemia it was -1.1% (active); in the experiment with MOLT-4 leukemia, -22.9% (active).
With `OCc1n(Cc2ccc3ccccc3c2)cc[n+]1Cc1ccc2ccccc2c1`, the growth is 100% in the experiment on HCT-15 colon; 36.6% with HT29 colon; 34.8% with SNB-75 CNS; 44.5% in the experiment with SNB-19 CNS; 60% in the experiment with U251 CNS; 37.8% in the experiment with PC-3 prostate. Besides, the growth with SK-MEL-5 melanoma is -28% (active); in the experiment with UACC-62 melanoma, 12.8%; in the experiment on LOX IMVI melanoma, 45.4%; with SK-MEL-28 melanoma, 24.9%; in the experiment with SK-MEL-2 melanoma, 67.7%; with EKVX NSCLC, 83.3%. Also, the growth in the experiment on SN12C renal is 41.7%; with UO-31 renal, 83.5%; with ACHN renal it was 109%; in the experiment with A498 renal, 72.7%; in the experiment on CCRF-CEM leukemia, 34.2%; in the experiment with MOLT-4 leukemia it was 47.5%.
Regarding `COc1cccc(-c2nc(-c3ccc(N)cc3)co2)c1`, the growth in the experiment on HCT-15 colon was 89.8%; with HT29 colon it was 87.2%; with SNB-75 CNS, 116%; in the experiment on SNB-19 CNS it was 113%; with U251 CNS, 92.2%; with PC-3 prostate, 98.2%. The growth was 85.9% in the experiment with SK-MEL-5 melanoma; 90.3% in the experiment on UACC-62 melanoma; 97% in the experiment on LOX IMVI melanoma; 111% in the experiment on SK-MEL-28 melanoma; 99.8% in the experiment on SK-MEL-2 melanoma; 102% with EKVX NSCLC. The growth is 95.2% in the experiment with SN12C renal; 109% in the experiment on TK-10 renal; 106% with ACHN renal; 94.7% with CAKI-1 renal; 100% with A498 renal; 81.8% with MOLT-4 leukemia.
For `Cc1cc(-c2ccccc2)cc(C)n1`, the growth was 105% in the experiment on HCT-15 colon; 99% in the experiment with HT29 colon; 86.1% with SNB-75 CNS; 99.4% in the experiment with SNB-19 CNS; 103% with U251 CNS; 96.6% in the experiment with PC-3 prostate. Besides, the growth is 106% in the experiment with SK-MEL-5 melanoma; 103% in the experiment with UACC-62 melanoma; 96.9% in the experiment with LOX IMVI melanoma; 107% with SK-MEL-28 melanoma; 98.1% with SK-MEL-2 melanoma; 116% in the experiment with EKVX NSCLC. For the same compound, the growth in the experiment with UO-31 renal was 78.6%; in the experiment on TK-10 renal it was 103%; in the experiment on ACHN renal, 106%; in the experiment on CAKI-1 renal it was 103%; in the experiment with A498 renal, 116%; in the experiment on CCRF-CEM leukemia it was 102%. For the same compound, in the experiment with MOLT-4 leukemia, the growth was 100%.
As to `c1ccc2nc(Cn3c[n+](Cc4ccc5ccccc5n4)c4ccccc43)ccc2c1`, the growth with HCT-15 colon is 98.7%; in the experiment on HT29 colon, 15.5%; with SNB-75 CNS, 41.4%; in the experiment with SNB-19 CNS, 30.5%; with U251 CNS it was 34%; in the experiment on PC-3 prostate, 14.6%. For the same compound, the growth was -83.9% (active) with SK-MEL-5 melanoma; -16.4% (active) in the experiment on UACC-62 melanoma; 25.8% in the experiment on LOX IMVI melanoma; 39.4% in the experiment with SK-MEL-28 melanoma; 28.9% in the experiment on SK-MEL-2 melanoma; 74.7% in the experiment on EKVX NSCLC. Also, the growth is 22.7% in the experiment on SN12C renal; 79.5% in the experiment with UO-31 renal; 103% with ACHN renal; 51.1% in the experiment on A498 renal; 34.9% in the experiment on CCRF-CEM leukemia; 31.9% in the experiment on MOLT-4 leukemia.
`C1=C(Cc2ccccc2)n2cnc3ncnc(c32)S1`: the growth was 71.8% in the experiment with HCT-15 colon; 55.7% in the experiment on HT29 colon; 45.8% in the experiment on SNB-75 CNS; 94.1% in the experiment with SNB-19 CNS; 78.8% with U251 CNS; 78.2% in the experiment on PC-3 prostate. In addition, the growth with SK-MEL-5 melanoma was 86.1%; in the experiment on UACC-62 melanoma, 54.5%; in the experiment on LOX IMVI melanoma, 9.31% (active); with SK-MEL-28 melanoma it was 103%; with SK-MEL-2 melanoma, 75%; with SN12C renal, 86.4%. The growth in the experiment with UO-31 renal was 48.3%; with TK-10 renal, 28.6%; with ACHN renal, 87.2%; in the experiment on CAKI-1 renal it was 39.6%; in the experiment with A498 renal, 99.6%; with CCRF-CEM leukemia it was 58.9%. Also, the growth in the experiment on MOLT-4 leukemia was 31.2%.
